# Laboratory results from paper PMC7862700, “An all-to-all approach to the identification of sequence-specific readers for epigenetic DNA modifications on cytosine”.
# Experiments:
# Assay in all cases: DAPPL (digital affinity profiling via proximity ligation, sequencing); 10 mM Tris-HCl pH 7.5, 50 mM NaCl, 1 mM DTT, 4% glycerol, room temperature, 30 min; GST-TFs on glutathione beads, 16-mer random dsDNA library, 0.1% formaldehyde crosslink after washing; high values mean tight binding
# Conditions in all cases: protein: recombinant; tags: N-terminal GST; dsDNA, one strand shown
# FLI1 = molecular target: T1, FLI1 (Homo sapiens, UniProt Q01543 1-452)
# T1 sequence: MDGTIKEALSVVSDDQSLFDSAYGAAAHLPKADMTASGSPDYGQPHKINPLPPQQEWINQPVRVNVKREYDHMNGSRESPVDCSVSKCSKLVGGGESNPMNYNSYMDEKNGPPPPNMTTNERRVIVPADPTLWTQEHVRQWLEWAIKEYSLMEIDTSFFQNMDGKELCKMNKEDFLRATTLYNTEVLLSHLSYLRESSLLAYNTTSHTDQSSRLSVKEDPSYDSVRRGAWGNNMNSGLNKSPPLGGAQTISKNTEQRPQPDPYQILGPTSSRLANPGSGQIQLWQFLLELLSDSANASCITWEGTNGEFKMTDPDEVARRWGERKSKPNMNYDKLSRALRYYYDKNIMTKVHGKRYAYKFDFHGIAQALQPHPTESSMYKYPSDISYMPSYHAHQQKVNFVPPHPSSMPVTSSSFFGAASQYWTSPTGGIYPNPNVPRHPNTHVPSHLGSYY
# Summary of the method: (§1)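 Binding signal is each hexamer's read frequency for a factor divided by its frequency in the tag-only sample. The factors were GST-fused human transcription factors from yeast, captured on glutathione beads, DNA-barcoded and pooled with that sample. Pools were incubated with 200 nmole of a random double-stranded 16-mer DNA library in Tris/NaCl/DTT/glycerol buffer at room temperature for 30 min, then washed, crosslinked with 0.1% formaldehyde, proximity-ligated with BsaI/T4 ligase (1 h, 37 °C), PCR-amplified and sequenced on an Illumina NextSeq500.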
# ELK1 = molecular target: T2, ELK1 (Homo sapiens, UniProt P19419 1-428)
# T2 sequence: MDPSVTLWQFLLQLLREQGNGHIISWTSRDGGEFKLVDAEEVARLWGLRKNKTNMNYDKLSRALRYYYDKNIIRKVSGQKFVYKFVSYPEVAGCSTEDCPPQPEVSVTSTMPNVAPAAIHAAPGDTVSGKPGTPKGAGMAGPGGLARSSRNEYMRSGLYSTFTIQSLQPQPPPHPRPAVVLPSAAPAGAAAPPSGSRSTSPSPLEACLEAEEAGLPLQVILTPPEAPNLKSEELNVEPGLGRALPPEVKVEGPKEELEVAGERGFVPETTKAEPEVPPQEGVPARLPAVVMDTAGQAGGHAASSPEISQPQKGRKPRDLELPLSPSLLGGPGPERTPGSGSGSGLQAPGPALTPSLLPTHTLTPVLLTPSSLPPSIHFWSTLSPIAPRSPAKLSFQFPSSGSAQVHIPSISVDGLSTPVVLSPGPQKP
# Summary of the method: as §1
# GABPA = molecular target: T3, GABPA (Homo sapiens, UniProt Q06546 1-454)
# T3 sequence: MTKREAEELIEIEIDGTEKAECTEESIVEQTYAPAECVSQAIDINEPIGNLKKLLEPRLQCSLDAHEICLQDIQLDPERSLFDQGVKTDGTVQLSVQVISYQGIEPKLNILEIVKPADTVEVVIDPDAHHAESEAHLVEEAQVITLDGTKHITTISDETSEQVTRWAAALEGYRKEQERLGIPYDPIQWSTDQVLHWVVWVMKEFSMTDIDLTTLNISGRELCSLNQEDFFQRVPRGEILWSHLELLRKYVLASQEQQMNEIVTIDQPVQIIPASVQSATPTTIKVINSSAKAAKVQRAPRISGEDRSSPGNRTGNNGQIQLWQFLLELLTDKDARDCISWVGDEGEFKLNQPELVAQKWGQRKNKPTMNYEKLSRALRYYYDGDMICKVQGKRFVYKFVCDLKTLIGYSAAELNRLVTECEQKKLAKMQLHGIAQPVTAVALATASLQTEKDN
# Summary of the method: as §1
# ERG = molecular target: T4, ERG (Homo sapiens, UniProt P11308 1-479)
# T4 sequence: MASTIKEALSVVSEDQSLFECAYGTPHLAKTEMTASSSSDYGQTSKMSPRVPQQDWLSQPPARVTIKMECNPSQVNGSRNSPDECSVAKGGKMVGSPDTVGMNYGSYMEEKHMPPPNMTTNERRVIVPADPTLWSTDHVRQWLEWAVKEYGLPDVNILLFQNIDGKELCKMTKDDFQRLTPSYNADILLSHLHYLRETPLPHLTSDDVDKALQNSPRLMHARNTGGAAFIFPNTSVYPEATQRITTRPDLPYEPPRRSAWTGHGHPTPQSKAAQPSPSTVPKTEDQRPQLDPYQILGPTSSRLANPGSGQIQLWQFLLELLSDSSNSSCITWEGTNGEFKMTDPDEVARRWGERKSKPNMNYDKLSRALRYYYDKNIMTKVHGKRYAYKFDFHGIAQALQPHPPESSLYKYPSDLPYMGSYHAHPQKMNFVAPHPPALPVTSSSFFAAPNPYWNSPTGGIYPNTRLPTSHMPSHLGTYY
# Summary of the method: as §1
# ELF1 = ELF1 (Homo sapiens, UniProt P32519 1-619)
# Chain of ELF1 (P32519 whole entry): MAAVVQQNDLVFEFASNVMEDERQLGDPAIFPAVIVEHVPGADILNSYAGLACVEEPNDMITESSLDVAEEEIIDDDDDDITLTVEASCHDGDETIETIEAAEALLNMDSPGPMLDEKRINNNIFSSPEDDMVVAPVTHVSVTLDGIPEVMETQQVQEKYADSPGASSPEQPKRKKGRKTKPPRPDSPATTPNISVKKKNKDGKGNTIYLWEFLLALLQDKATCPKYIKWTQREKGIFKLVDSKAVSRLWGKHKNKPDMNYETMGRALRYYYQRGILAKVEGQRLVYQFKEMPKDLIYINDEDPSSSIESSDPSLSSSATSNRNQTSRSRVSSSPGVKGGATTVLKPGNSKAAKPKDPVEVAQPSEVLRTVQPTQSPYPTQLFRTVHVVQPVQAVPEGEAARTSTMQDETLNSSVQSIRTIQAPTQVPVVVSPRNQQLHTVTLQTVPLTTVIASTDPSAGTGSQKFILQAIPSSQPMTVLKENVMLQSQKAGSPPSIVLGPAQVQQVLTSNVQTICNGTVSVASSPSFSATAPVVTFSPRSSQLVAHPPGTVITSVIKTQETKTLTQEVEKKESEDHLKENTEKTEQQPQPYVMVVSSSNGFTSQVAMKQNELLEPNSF
# Summary of the method: as §1
# EHF = molecular target: T5, EHF (Homo sapiens, UniProt Q9NZC4 1-300)
# T5 sequence: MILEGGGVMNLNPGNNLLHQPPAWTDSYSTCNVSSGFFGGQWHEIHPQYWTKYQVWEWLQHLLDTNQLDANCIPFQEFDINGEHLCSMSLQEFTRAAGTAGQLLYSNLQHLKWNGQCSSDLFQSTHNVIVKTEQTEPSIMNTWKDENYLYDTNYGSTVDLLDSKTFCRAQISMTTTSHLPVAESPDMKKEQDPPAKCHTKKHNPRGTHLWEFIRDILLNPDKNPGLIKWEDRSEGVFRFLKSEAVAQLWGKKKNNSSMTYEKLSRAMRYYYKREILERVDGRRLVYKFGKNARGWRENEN
# Summary of the method: as §1
# SPI1 = SPI1 (Homo sapiens, UniProt P17947 1-270)
# Summary of the method: as §1
# SPIB = SPIB (Homo sapiens, UniProt Q01892 1-262)
# Chain of SPIB (Q01892 whole entry): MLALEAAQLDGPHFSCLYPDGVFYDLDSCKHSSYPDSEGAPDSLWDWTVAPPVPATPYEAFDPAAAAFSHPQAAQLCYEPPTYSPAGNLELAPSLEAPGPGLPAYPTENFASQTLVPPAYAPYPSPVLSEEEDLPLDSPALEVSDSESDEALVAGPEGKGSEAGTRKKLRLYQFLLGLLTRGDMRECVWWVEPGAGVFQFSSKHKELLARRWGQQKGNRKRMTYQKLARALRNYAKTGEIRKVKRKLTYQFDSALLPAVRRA
# Summary of the method: as §1
# ELK3 = molecular target: T6, ELK3 (Homo sapiens, UniProt P41970 1-407)
# T6 sequence: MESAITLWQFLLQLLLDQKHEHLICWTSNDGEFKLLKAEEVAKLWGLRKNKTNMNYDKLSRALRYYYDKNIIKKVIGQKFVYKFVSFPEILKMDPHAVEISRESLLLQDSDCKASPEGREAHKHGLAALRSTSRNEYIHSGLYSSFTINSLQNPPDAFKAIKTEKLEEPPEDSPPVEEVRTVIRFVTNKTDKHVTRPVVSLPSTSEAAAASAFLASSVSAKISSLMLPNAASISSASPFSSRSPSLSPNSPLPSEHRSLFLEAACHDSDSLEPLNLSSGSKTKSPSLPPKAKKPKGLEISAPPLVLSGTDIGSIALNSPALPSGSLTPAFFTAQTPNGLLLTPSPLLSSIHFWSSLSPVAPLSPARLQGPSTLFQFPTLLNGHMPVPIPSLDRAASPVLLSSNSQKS
# Summary of the method: as §1
sequence,measurement,setting,value
CCTCTC,binding signal,FLI1,"1.51 fold enrichment (6-mer frequency, TF over GST control)"
same,binding signal,ELK1,"1.39 fold enrichment (6-mer frequency, TF over GST control)"
same,binding signal,GABPA,"1.37 fold enrichment (6-mer frequency, TF over GST control)"
same,binding signal,ERG,"1.37 fold enrichment (6-mer frequency, TF over GST control)"
same,binding signal,ELF1,"1.43 fold enrichment (6-mer frequency, TF over GST control)"
same,binding signal,EHF,"1.34 fold enrichment (6-mer frequency, TF over GST control)"
same,binding signal,SPI1,"1.39 fold enrichment (6-mer frequency, TF over GST control)"
same,binding signal,SPIB,"1.44 fold enrichment (6-mer frequency, TF over GST control)"
same,binding signal,ELK3,"1.44 fold enrichment (6-mer frequency, TF over GST control)"
